Laboratory results as given in PubChem BioAssay AID1159580 (chemical genetic matrix, 2015).
About 2,000 (36%) of roughly 5,500 compounds were called active. Inconclusive results (about 18%) are left out. The list shows a part of the results. Unmarked numbers belong to inactive results. No stated cut-off is given here; in the data, active means normalized growth mostly below about 0.91 (no sharp cut-off); inconclusive means no clear call, values can overlap the other calls; inactive means mostly above about 0.92.

Experiment: chemical genetic growth profiling, strain panel (AID 1159580);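 further: tested at 20 µM; growth read once vehicle control cultures reached saturation at 30 °C; 1 = growth at the plate median or of vehicle wells; lower values mean less growth of the strain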
Settings: growth OD

Structure (SMILES): COc1ccc2cc(CCC(C)=O)ccc2c1
- normalized growth (S. cerevisiae deletion strains, locus YJR075W, strain HOC1, active compounds read low): 0.965
- normalized growth (S. cerevisiae deletion strains, locus YKL009W, strain mrt4, active compounds read low): 0.86 (active)
- normalized growth (S. cerevisiae deletion strains, locus YKL068W, active compounds read low): 0.963
- normalized growth (S. cerevisiae deletion strains, locus YKL085W, strain MDH1 (second series), active compounds read low): 0.966
- normalized growth (S. cerevisiae deletion strains, locus YKL085W, strain MDH1, active compounds read low): 0.966
- normalized growth (S. cerevisiae deletion strains, locus YKL160W, strain elf1, active compounds read low): 0.997
- normalized growth (S. cerevisiae deletion strains, locus YKL190W, strain CNB1, active compounds read low): 0.972
- normalized growth (S. cerevisiae deletion strains, locus YKR001C, strain vps1, active compounds read low): 0.932
- normalized growth (S. cerevisiae deletion strains, locus YKR026C, strain gcn3, active compounds read low): 0.984
- normalized growth (S. cerevisiae deletion strains, locus YKR091W, strain srl3, active compounds read low): 0.992
- normalized growth (S. cerevisiae deletion strains, locus YLL001W, strain dnm1, active compounds read low): 0.982
- normalized growth (S. cerevisiae deletion strains, locus YLL026W, active compounds read low): 0.991
- normalized growth (S. cerevisiae deletion strains, locus YLL041C, strain sdh2, active compounds read low): 0.996
- normalized growth (S. cerevisiae deletion strains, locus YLR027C, strain aat2, active compounds read low): 0.997
- normalized growth (S. cerevisiae deletion strains, locus YLR039C, strain RIC1, active compounds read low): 1.11
- normalized growth (S. cerevisiae deletion strains, locus YLR058C, strain SHM2, active compounds read low): 0.948
- normalized growth (S. cerevisiae deletion strains, locus YLR102C, strain apc9, active compounds read low): 0.944
- normalized growth (S. cerevisiae deletion strains, locus YLR113W, strain HOG1, active compounds read low): 0.965
- normalized growth (S. cerevisiae deletion strains, locus YLR221C, strain rsa3, active compounds read low): 0.992
- normalized growth (S. cerevisiae deletion strains, locus YLR258W, strain gsy2, active compounds read low): 0.998
- normalized growth (S. cerevisiae deletion strains, locus YLR262C, strain YPT6 (second series), active compounds read low): 1.03
- normalized growth (S. cerevisiae deletion strains, locus YLR262C, strain YPT6, active compounds read low): 1.04
- normalized growth (S. cerevisiae deletion strains, locus YLR268W, strain sec22, active compounds read low): 1.01
- normalized growth (S. cerevisiae deletion strains, locus YLR320W, strain mms22, active compounds read low): 0.971
- normalized growth (S. cerevisiae deletion strains, locus YLR330W, strain CHS5, active compounds read low): 0.951
- normalized growth (S. cerevisiae deletion strains, locus YLR342W, strain FKS1 (second series), active compounds read low): 0.885
- normalized growth (S. cerevisiae deletion strains, locus YLR342W, strain FKS1, active compounds read low): 0.993
- normalized growth (S. cerevisiae deletion strains, locus YLR357W, strain rsc2, active compounds read low): 0.992
- normalized growth (S. cerevisiae deletion strains, locus YLR370C, strain arc18, active compounds read low): 0.998
- normalized growth (S. cerevisiae deletion strains, locus YLR371W, strain rom2, active compounds read low): 0.932
- normalized growth (S. cerevisiae deletion strains, locus YLR384C, strain iki3, active compounds read low): 0.986
- normalized growth (S. cerevisiae deletion strains, locus YLR418C, strain cdc73, active compounds read low): 0.78 (active)
- normalized growth (S. cerevisiae deletion strains, locus YML016C, strain PPZ1, active compounds read low): 0.941
- normalized growth (S. cerevisiae deletion strains, locus YML032C, strain rad52, active compounds read low): 0.967
- normalized growth (S. cerevisiae deletion strains, locus YML120C, strain ndi1, active compounds read low): 0.985
- normalized growth (S. cerevisiae deletion strains, locus YML124C, strain tub3, active compounds read low): 0.929 (active)
- normalized growth (S. cerevisiae deletion strains, locus YMR058W, strain fet3, active compounds read low): 0.996
- normalized growth (S. cerevisiae deletion strains, locus YMR078C, strain ctf18, active compounds read low): 0.929
- normalized growth (S. cerevisiae deletion strains, locus YMR125W, strain sto1, active compounds read low): 1.01
- normalized growth (S. cerevisiae deletion strains, locus YMR129W, active compounds read low): 0.983
- normalized growth (S. cerevisiae deletion strains, locus YMR205C, strain PFK2, active compounds read low): 1.01
- normalized growth (S. cerevisiae deletion strains, locus YMR223W, strain ubp8, active compounds read low): 0.895 (active)
- normalized growth (S. cerevisiae deletion strains, locus YMR231W, strain pep5, active compounds read low): 0.999
- normalized growth (S. cerevisiae deletion strains, locus YMR263W, strain SAP30, active compounds read low): 0.923
- normalized growth (S. cerevisiae deletion strains, locus YMR307W, strain GAS1, active compounds read low): 0.917
- normalized growth (S. cerevisiae deletion strains, locus YNL067W, strain RPL9B, active compounds read low): 0.97
- normalized growth (S. cerevisiae deletion strains, locus YNL071W, strain lat1, active compounds read low): 0.987
- normalized growth (S. cerevisiae deletion strains, locus YNL128W, strain TEP1, active compounds read low): 0.963
- normalized growth (S. cerevisiae deletion strains, locus YNL153C, strain GIM3, active compounds read low): 0.975
- normalized growth (S. cerevisiae deletion strains, locus YNL183C, strain NPR1, active compounds read low): 0.91
- normalized growth (S. cerevisiae deletion strains, locus YNL209W, strain ssb2, active compounds read low): 0.995
- normalized growth (S. cerevisiae deletion strains, locus YNL233W, strain BNI4, active compounds read low): 0.972
- normalized growth (S. cerevisiae deletion strains, locus YNL248C, strain rpa49, active compounds read low): 1.02
- normalized growth (S. cerevisiae deletion strains, locus YNL250W, strain rad50, active compounds read low): 0.943
- normalized growth (S. cerevisiae deletion strains, locus YNL271C, strain bni1, active compounds read low): 0.939
- normalized growth (S. cerevisiae deletion strains, locus YNL298W, strain CLA4, active compounds read low): 0.919
- normalized growth (S. cerevisiae deletion strains, locus YNL307C, strain MCK1, active compounds read low): 0.827 (active)
- normalized growth (S. cerevisiae deletion strains, locus YNL322C, strain KRE1 (second series), active compounds read low): 0.996
- normalized growth (S. cerevisiae deletion strains, locus YNL322C, strain KRE1, active compounds read low): 0.961
- normalized growth (S. cerevisiae deletion strains, locus YNR049C, strain mso1, active compounds read low): 0.991
- normalized growth (S. cerevisiae deletion strains, locus YNR052C, strain pop2, active compounds read low): 0.972
- normalized growth (S. cerevisiae deletion strains, locus YOL006C, strain TOP1, active compounds read low): 0.672
- normalized growth (S. cerevisiae deletion strains, locus YOL012C, strain htz1): 1.84
- normalized growth (S. cerevisiae deletion strains, locus YOL147C, strain pex11, active compounds read low): 0.939
- normalized growth (S. cerevisiae deletion strains, locus YOR001W, strain rrp6, active compounds read low): 0.979
- normalized growth (S. cerevisiae deletion strains, locus YOR061W, strain CKA2, active compounds read low): 0.947
- normalized growth (S. cerevisiae deletion strains, locus YOR069W, strain VPS5, active compounds read low): 0.97
- normalized growth (S. cerevisiae deletion strains, locus YOR070C, strain gyp1, active compounds read low): 0.991
- normalized growth (S. cerevisiae deletion strains, locus YOR080W, strain dia2, active compounds read low): 0.988
- normalized growth (S. cerevisiae deletion strains, locus YOR083W, strain WHI5, active compounds read low): 0.985
- normalized growth (S. cerevisiae deletion strains, locus YOR106W, strain vam3, active compounds read low): 1
- normalized growth (S. cerevisiae deletion strains, locus YOR136W, strain idh2, active compounds read low): 0.956
- normalized growth (S. cerevisiae deletion strains, locus YOR144C, strain elg1, active compounds read low): 0.951
- normalized growth (S. cerevisiae deletion strains, locus YOR184W, strain ser1, active compounds read low): 0.786 (active)
- normalized growth (S. cerevisiae deletion strains, locus YOR231W, strain MKK1, active compounds read low): 0.93
- normalized growth (S. cerevisiae deletion strains, locus YOR265W, strain rbl2, active compounds read low): 0.987
- normalized growth (S. cerevisiae deletion strains, locus YOR270C, strain vph1, active compounds read low): 0.886
- normalized growth (S. cerevisiae deletion strains, locus YOR290C, strain snf2, active compounds read low): 0.977
- normalized growth (S. cerevisiae deletion strains, locus YOR316C, strain cot1, active compounds read low): 0.943
- normalized growth (S. cerevisiae deletion strains, locus YPL051W, strain arl3, active compounds read low): 0.985
- normalized growth (S. cerevisiae deletion strains, locus YPL055C, strain LGE1, active compounds read low): 0.88
- normalized growth (S. cerevisiae deletion strains, locus YPL078C, strain atp4, active compounds read low): 0.981
- normalized growth (S. cerevisiae deletion strains, locus YPL106C, strain sse1, active compounds read low): 0.96
- normalized growth (S. cerevisiae deletion strains, locus YPL240C, strain hsp82, active compounds read low): 0.992
- normalized growth (S. cerevisiae deletion strains, locus YPL241C, strain CIN2, active compounds read low): 0.96
- normalized growth (S. cerevisiae deletion strains, locus YPL256C, strain CLN2, active compounds read low): 0.911
- normalized growth (S. cerevisiae deletion strains, locus YPR119W, strain clb2, active compounds read low): 0.943
- normalized growth (S. cerevisiae deletion strains, locus YPR141C, strain kar3, active compounds read low): 0.924
- normalized growth (S. cerevisiae deletion strains, locus YPR163C, strain tif3, active compounds read low): 0.935
- normalized growth (S. cerevisiae deletion strains, locus YPR167C, strain met16, active compounds read low): 0.941
- normalized growth (S. cerevisiae deletion strains, strain wtn01, active compounds read low): 0.959
- normalized growth (S. cerevisiae strains, strain wild type, active compounds read low): 0.935
